# Reference: PubChem BioAssay (EPA / NIEHS)
# Records with an inconclusive call do not appear. The source made the active and inactive calls. How the source made its calls: active means hit-call score of the fitted dose curve at least 0.9, where 1 is the maximum; inconclusive means response in the unintended direction; inactive means score below 0.9.
# Biological target: rat Thyrotropin Releasing Hormone Receptor (TRH), Trhr (gene 25570) (UniProt Q01717)
# Assay: NVS_GPCR_rTRH: NovaScreen (NVS) G Protein-Coupled Receptor Assay for rat Thyrotropin Releasing Hormone Receptor (TRH) (AID 2283329);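 further: hit means lower bound tracer signal versus DMSO baseline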
# How it was run: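 Test compounds are screened at 25 uM in duplicate against radioligand binding in rat forebrain membranes, with active pairs followed up over a concentration range. Detection uses filter-based radiodetection after a 4 h exposure.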
# Chain of rat Thyrotropin Releasing Hormone Receptor (TRH), Trhr (gene 25570) (Q01717 whole entry, looked up): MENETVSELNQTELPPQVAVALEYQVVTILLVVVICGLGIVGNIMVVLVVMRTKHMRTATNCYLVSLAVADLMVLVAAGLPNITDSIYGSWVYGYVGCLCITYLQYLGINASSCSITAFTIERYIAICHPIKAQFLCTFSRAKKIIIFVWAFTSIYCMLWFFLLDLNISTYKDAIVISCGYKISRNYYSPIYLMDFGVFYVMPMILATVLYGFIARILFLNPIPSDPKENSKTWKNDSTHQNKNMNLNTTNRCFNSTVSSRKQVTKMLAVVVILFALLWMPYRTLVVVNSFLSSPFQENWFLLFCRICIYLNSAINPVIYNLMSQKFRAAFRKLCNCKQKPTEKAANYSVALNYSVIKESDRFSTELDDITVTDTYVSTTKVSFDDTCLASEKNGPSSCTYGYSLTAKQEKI
row,SMILES,outcome
1,CCOc1nc(F)cc2nc(S(=O)(=O)Nc3c(Cl)cccc3Cl)nn12,inactive
2,CCOP(=S)(OCC)Oc1nc(Cl)n(C(C)C)n1,inactive
3,CCOC(=O)C(C)OC(=O)c1cc(Oc2ccc(C(F)(F)F)cc2Cl)ccc1[N+](=O)[O-] (stereo not given),inactive
4,CCCCC(O)(Cn1cncn1)c1ccc(Cl)cc1Cl (stereo not given),inactive

# Biological target: human Peripheral-type Benzodiazepine Receptor (PBR), TSPO (gene 706) (UniProt P30536)
# Assay: NVS_MP_hPBR: NovaScreen (NVS) Membrane Protein Assay for human Peripheral-type Benzodiazepine Receptor (PBR) (AID 2283331);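 further: hits reduce radioligand binding relative to DMSO baseline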
# How it was run: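 Cell-free binding to human colonic membrane preparations measured by filter-based scintillation counting after 1 h. Compounds first run at 25 uM in duplicate, then concentration series for actives; signal loss against DMSO baseline.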
# Chain of human Peripheral-type Benzodiazepine Receptor (PBR), TSPO (gene 706) (P30536 whole entry, looked up): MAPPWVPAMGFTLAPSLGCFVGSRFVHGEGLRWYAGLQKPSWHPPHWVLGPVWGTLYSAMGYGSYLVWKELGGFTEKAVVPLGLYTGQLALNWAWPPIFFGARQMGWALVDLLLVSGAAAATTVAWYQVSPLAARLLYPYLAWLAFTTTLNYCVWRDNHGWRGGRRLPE
SMILES,outcome,AC50
O=C(Nc1ccccc1-c1ccc(Cl)cc1)c1cccnc1Cl,inactive,
COC(=O)N(C(=O)N1CO[C@@]2(C(=O)OC)Cc3cc(Cl)ccc3C2=N1)c1ccc(OC(F)(F)F)cc1,,0.292 µM (active)
CCOP(=S)(OCC)Oc1nc(Cl)n(C(C)C)n1,inactive,
CC(C)=CC1C(C(=O)OCc2coc(Cc3ccccc3)c2)C1(C)C (stereo not given),inactive,
COCC(C)N(C(=O)CCl)c1c(C)csc1C (stereo not given),,9.66 µM (active)
CC1(C)C(C=C(Cl)Cl)C1C(=O)OC(C#N)c1cccc(Oc2ccccc2)c1 (stereo not given),,14.9 µM (active)
CCOC(=O)C(C)OC(=O)c1cc(Oc2ccc(C(F)(F)F)cc2Cl)ccc1[N+](=O)[O-] (stereo not given),,8.41 µM (active)
COP(=S)(OC)SCn1nnc2ccccc2c1=O,,17.5 µM (active)
COCC(=O)N(c1c(C)cccc1C)C(C)C(=O)OC (stereo not given),inactive,
CCNP(=S)(OC)O/C(C)=C/C(=O)OC(C)C (stereo not given),,17.5 µM (active)
CC(C)NC(=O)N1CC(=O)N(c2cc(Cl)cc(Cl)c2)C1=O,,8.8 µM (active)
Clc1nc(Cl)nc(Nc2ccccc2Cl)n1,,14.9 µM (active)
COP(=S)(OC)Oc1ccc([N+](=O)[O-])c(C)c1,,25 µM (active)
OC(c1ccc(Cl)cc1)(c1ccc(Cl)cc1)C(Cl)(Cl)Cl,inactive,
CC(C)Oc1cccc(NC(=O)c2ccccc2C(F)(F)F)c1,,0.824 µM (active)
CCCCOCN(C(=O)CCl)c1c(CC)cccc1CC,,6.37 µM (active)
CCOP(=O)(OCC)Oc1nc(Cl)c(Cl)cc1Cl,,4.32 µM (active)
COc1ccc(-c2ccccc2)cc1NNC(=O)OC(C)C,,0.149 µM (active)
CCN(CC)c1nc(C)cc(OP(=S)(OC)OC)n1,,14 µM (active)
Cc1nc(N(C)C)nc(OC(=O)N(C)C)c1C,,12.1 µM (active)
CCCCC(O)(Cn1cncn1)c1ccc(Cl)cc1Cl (stereo not given),inactive,
